# The list is not random: actives were taken first. Their share in the collection is about 11%.
# ALDH1A1 block = inhibitors of human aldehyde dehydrogenase 1A1 | Potency, µM (highest dose often 75.3 µM), inactives show at the highest dose activity, negative = inhibition, actives largely listed as inhibitors | 220,000 compounds, 7.3% hits | Purified ALDH1A1, NADH fluorescence, propionaldehyde substrate;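 also: potency is read from the fitted curve at half-maximal effect; plate controls were no enzyme wells and a reference inhibitor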
# HPGD block = HPGD (human) dehydrogenase inhibition; P15428; AID 894; purified HPGD, NADH fluorescence kinetic, PGE2 substrate; 150,000 compounds, 4.3% hits; Potency, µM, for the others: at the highest dose activity change, negative = inhibition, hits mostly inhibitors; also: potency is read from the fitted curve at half-maximal effect
# Target sequence (P15428 whole entry, looked up): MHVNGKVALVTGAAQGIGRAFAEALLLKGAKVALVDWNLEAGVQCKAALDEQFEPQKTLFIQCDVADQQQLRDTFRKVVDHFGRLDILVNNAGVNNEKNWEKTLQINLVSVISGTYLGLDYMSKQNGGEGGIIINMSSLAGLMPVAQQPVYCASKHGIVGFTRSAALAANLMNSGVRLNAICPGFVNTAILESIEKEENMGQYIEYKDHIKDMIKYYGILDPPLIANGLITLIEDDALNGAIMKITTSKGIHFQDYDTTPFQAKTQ
#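 20 nM HPGD preincubated 15 min at room temperature with compound in 50 mM Tris-HCl pH 8, 0.01% Tween 20. Started with 1 mM NAD+ and 30 uM prostaglandin E2; NADH fluorescence (360/450 nm) read 5 times over 30-s intervals, last minus first.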
# PNC inhibitor = inhibitors of perinucleolar compartment assembly; AID 2417; 140,000 compounds, 3.1% hits; PC3M PTB-GFP, PNC prevalence imaging, 16 h; hits give low values; activity change (PNC), negative = inhibition, % at 10 µM;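 active = readout at or below -70, meaning at least 70% loss of cells showing the perinucleolar compartment, a nuclear body marking cancer cells; inconclusive = readout between -30 and a set limit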;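 also: plate controls were DMSO wells for no effect and camptothecin positive control wells for full effect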
#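 PC3M cells stably expressing PTB-GFP, 750–1000 cells/well, treated 16 h at 37 °C with compound (23 nl of library stock), in duplicate. After paraformaldehyde fixation and Hoechst stain, imaged at 20x; PNC prevalence scored by image analysis.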
# An asterisk follows results filed as active; ? = inconclusive; . = not tested or not shown; [ ] = another dose, or the depositor's remark. Unless noted, calls follow the shape of the dose curve; as a rule, active = well fitted inhibition curve with a large enough effect (not every such curve was filed as active); inconclusive = small, poorly fitted or top-dose-only effect, or another doubt; inactive = no such curve, though single readings can be large or run the other way. Unless noted, % is scaled to controls: 0 for no effect and ±100 for the full control effect.
SMILES,ALDH1A1 block,HPGD block,PNC inhibitor
CCCN=Cc1c(CCC)[nH]n(-c2nc3ccccc3s2)c1=O,14µM*,-23%,-12
O=C(CCN1C(=O)C2C3CCC(C3)C2C1=O)Nc1ccc(Br)cc1 (stereo not given),?,-9%,?
CCCCCCOC(=O)CCc1c(C)nc(N)[nH]c1=O,19%,1%,29
CC1CN(C(=O)c2cccc(C(=O)N3CC(C)OC(C)C3)c2)CC(C)O1 (stereo not given),9%,-9%,1
Cn1cccc1-c1cc(C(=O)N/N=C/c2cccc(O)c2)[nH]n1,0%,.,.
CCOc1ccc(C2C(C#N)=C(N)N(c3sc4c(c3C#N)CCCC4)C3=C2C(=O)CCC3)cc1 (stereo not given),?,-7%,-10
CSc1ccccc1NC(=O)CN(C)CC(=O)Nc1c(F)cccc1F,0%,-4%,-18
O=C(c1cc2ccccc2o1)N1CCCCCC1,?,7.9µM*,250
O=C(CCc1ccccc1)NNC(=O)c1ccco1,8%,28µM*,-12
O=c1c2ccccc2oc2nc(-c3cccs3)n(CCc3ccccc3)c(=O)c12,16%,-9%,19
COc1ccc(S(=O)(=O)N2CCC(O)(c3cccnc3)CC2)cc1OC,-1%,.,.
CC(=O)Nc1ccc(NC(=O)COc2ccc([N+](=O)[O-])cc2)cc1,11µM*,.,.
COC(=O)C1=C(C(=O)OC)[C@@H]2N(Cc3ccccc3)c3ccccc3[C@@]23C[C@@H](C(=O)OC)N(S(=O)(=O)c2ccc(C#N)cc2)C3=N1,-6%[13.5 µM],-9%,.
CCC[n+]1cn(/C(C(=S)Nc2cccc(Cl)c2C)=C(/[O-])c2ccc(OC)c(OC)c2)c2ccccc21,-4%,.,.
COc1ccc(NC(=S)Nc2ccc3nc(C)c(C)nc3c2)cc1,-3%,-8%,-25
O=C(O)c1ccc(-n2nc(C(F)(F)F)c3c2-c2ccoc2CC3)cc1,-14%,22µM*,-5
COC(=O)c1ccc(N/N=C/c2cc([N+](=O)[O-])cc(OC)c2O)cc1,3%,.,.
C/C(=N\NC(=O)c1cc(-c2cccnc2)nc2ccccc12)c1ccc(O)cc1O,?,-23%,-92*
CS(=O)(=O)N(Cc1ccco1)Cc1ccccc1Cl,-5%,?,25
COC(=O)c1ccc(C(NC(=O)OCc2ccccc2)/C(C)=C/[C@@H](C)C(=O)NC2CCCCC2)cc1 (stereo not given in full),?,-19%,.
COc1ccc(C(=S)N(C)C)cc1OC,?,10µM*,?
C=CCN(Cc1cccc(OC)c1OC)S(=O)(=O)N(C)C,25µM*,-14%,42
N#Cc1c(-n2cccc2C=O)sc2c1CCCC2,32µM*,.,.
CCc1ccc(NC(=O)c2ccc3c(c2)C(=O)N(CCOC)C3Nc2ccc(CC)cc2)cc1 (stereo not given),-6%,-13%,?
Cc1ccc2cc(/C=N/NC(=O)c3ccccc3[N+](=O)[O-])c(Cl)nc2c1,4%,.,.
SMILES,ALDH1A1 block,HPGD block,PNC inhibitor
Cc1sc(NC(=O)c2ccc(F)cc2)c(CN2CCCCCC2)c1C,10µM*,-25%,?
O=C1OC(NC(=O)c2ccccc2)C(n2cc(CO)nn2)=C1Cl (stereo not given),13µM*,22µM*,20
Cc1cc(C)nc(N2CCCC(C(=O)NCC(c3ccccc3)c3ccccc3)C2)n1 (stereo not given),-2%,-18%,-5
COC(=O)c1ccc(-n2c(C)cc(C(=O)COC(=O)CNS(=O)(=O)c3ccc(C)cc3)c2C)cc1,?,-9%,-2
CCCCCCC(=O)N/N=C/Cc1ccccc1,13µM*,-21%,?
CCC(=O)c1ccc(OCC(=O)c2ccc3c(c2)NC(=O)CO3)cc1,4%,.,.
O=C(Nc1cccnc1)c1ccc2c(c1)C(=O)N(Cc1cccnc1)C2=O,27%,-19%,-29
CC1(C)C(=O)C2(CCCCC2)C(=O)OC1c1ccc(O)cc1 (stereo not given),3%,-11%,-28
O=C(Nc1ccc(Cn2cccn2)cc1)c1ccc(COc2ccc(Br)cc2)cc1,3%,-5%,?
CC12CCC(C(=O)Nc3ccccc3Cl)(C(Br)C1=O)C2(C)C (stereo not given),?,-7%,3
CCOc1ccc(C2C(C(=O)c3ccco3)=C(O)C(=O)N2Cc2cccnc2)cc1OC (stereo not given),25µM*,-16%,29
COc1ccc(-c2cc(C(=O)N3CC4(C)CC3CC(C)(C)C4)no2)cc1 (stereo not given),-15%,35µM*,-11
Cc1nnc(NC(=O)c2ccc(C)c(S(=O)(=O)N3CCOCC3)c2)s1,9%,-7%,?
CCOC(=O)N1CCN(C(=O)c2ccc3c(=O)n(CCC4=CCCCC4)c(=O)[nH]c3c2)CC1,6.3µM*,-6%,-16
O=C(Cc1ccc(Cl)cc1)Nc1ccccc1CO,6%,-5%,-87*
O=C(Nc1ccccc1N1CCCC1)c1cccc(-c2cc3ccccc3oc2=O)c1,-1%,-8%,-17
CS(=O)(=O)NC1c2cccc3cccc(c23)C1N1CCOCC1 (stereo not given),?,-12%,-14
CCOC(=O)CSC1=C(C#N)C(=O)NC2(CCCCC2)S1,?,-24%,15
Cc1ccc(OCC(=O)NCc2ccccc2)c([N+](=O)[O-])n1,-1%,.,-9
Cc1cc(OC(=O)c2c(C)cc(O)cc2O)cc(O)c1C(=O)O,-13%,16µM*,.
CCOC(=O)Cn1c(=O)oc2cc(S(=O)(=O)Nc3cc(Cl)ccc3OC)ccc21,?,-18%,-97*
O=C1c2cccnc2C(=O)N1CO,1%,-12%,8
Cn1nnnc1SCC(=O)Nc1ccccc1C(N)=O,1%,.,.
CCOc1ccc(Cc2n[nH]c(=S)n2N)cc1,?,?,-9
COc1cccc(NC(=O)c2ncc(Cl)c(Cl)c2Cl)c1,5%,.,.
SMILES,ALDH1A1 block,HPGD block,PNC inhibitor
CCOC(=O)N1CCN(CC(=O)Nc2sccc2C#N)CC1,3%,.,.
O=C(NP(=O)(N1CCOCC1)N1CCOCC1)C1=C(N2CCOCC2)/C(=C\c2ccccc2)CC1,3.5µM*,.,.
COC(=O)Cc1ccc(NC(=O)c2ccccc2Br)cc1,-3%,.,.
C=C(C)C(=O)OC,28%,1%,.
Clc1ccc2c(c1)[C@H]1OCC[C@H]1[C@@H](c1ccco1)N2,?,?,60
Fc1ccc(CSc2ccc(-c3ccco3)nn2)cc1,?,-8%,-10
CCN1C(=O)c2cccc3c(S(=O)(=O)Nc4ncccc4C)ccc1c23,10µM*,-25%,33
CC1=CC(=O)C(C(C)C)=CC1=NC(=O)c1ccc(C)cc1,18µM*,.,.
